The full list was thinned out, with hits kept by preference.
TSHR antag: human thyrotropin receptor antagonism; AID 504810; TSHR-expressing cells, TSH-stimulated cAMP HTRF, 2 h; active compounds read low; 0.2% of 330,000 active; activity change, negative = inhibition, % at 11.5 µM; P16473;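 active = activity change below a set negative limit, meaning inhibition stronger than a set level, cut at about -70% in these data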
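TSHR-expressing cells, 200/well, pre-treated with compound, then stimulated with EC80 TSH (4nM final) for 2 hours at 37 deg C. cAMP measured by competitive HTRF: anti-cAMP cryptate antibody in lysis buffer plus cAMP-d2, read after 30 minutes at room temperature.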
RXFP1 agonist: activates the human relaxin receptor RXFP1 | HEK293T-RXFP1 cAMP TR-FRET, 30 min; response scale: percent of porcine relaxin response, buffer zero | 0.3% of 370,000 active | Potency, µM (top dose mostly 57.5 µM), hits mostly activators; also: nearly all actives have a fitted effect of over 60% in size
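cAMP rise read by TR-FRET after 30 min, 37C compound exposure (up to 58 uM) in RXFP1-transfected HEK293 cells with Ro 20174 present. EC50 from Hill-equation fits, with 29 nM porcine relaxin as 100% and buffer as basal.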
TCR activator: activates T cell receptor signaling. 330,000 tested, under 10 active. Potency, µM (doses to about 9.22 µM), hits mostly activators. primary human leukocytes, anti-CD3, IL-2 HTRF, 48 h
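Primary human leukocytes were stimulated with a-CD3 beads plus compounds for 48 hr without co-stimulation; secreted IL-2 was quantified by HTRF using a-IL-2-K (europium cryptate) and a-IL-2-d2, excited at 320nm with acceptor emission read at 665nm.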
NPSR antagonist: neuropeptide S receptor (human) antagonism, cAMP; Q6W5P4; CHO-NPSR cells, cAMP TR-FRET, antagonist mode; Potency, µM (series often up to 38.3 µM), most hits filed as inhibitors; 1% of 220,000 active; AID 1461; also: nearly all actives have a fitted effect of over 50% in size
PTHR1 ag: agonists of human PTHR1 parathyroid hormone receptor | HEK293 GP2 PTHR1 cells, GloSensor cAMP luminescence, 1 h | Potency, µM (titrated, usually from 115 µM), hits mostly activators | 0.075% of 410,000 active; also: nearly all actives have a fitted effect of over 55% in size
Target sequence (Q03431 whole entry, looked up): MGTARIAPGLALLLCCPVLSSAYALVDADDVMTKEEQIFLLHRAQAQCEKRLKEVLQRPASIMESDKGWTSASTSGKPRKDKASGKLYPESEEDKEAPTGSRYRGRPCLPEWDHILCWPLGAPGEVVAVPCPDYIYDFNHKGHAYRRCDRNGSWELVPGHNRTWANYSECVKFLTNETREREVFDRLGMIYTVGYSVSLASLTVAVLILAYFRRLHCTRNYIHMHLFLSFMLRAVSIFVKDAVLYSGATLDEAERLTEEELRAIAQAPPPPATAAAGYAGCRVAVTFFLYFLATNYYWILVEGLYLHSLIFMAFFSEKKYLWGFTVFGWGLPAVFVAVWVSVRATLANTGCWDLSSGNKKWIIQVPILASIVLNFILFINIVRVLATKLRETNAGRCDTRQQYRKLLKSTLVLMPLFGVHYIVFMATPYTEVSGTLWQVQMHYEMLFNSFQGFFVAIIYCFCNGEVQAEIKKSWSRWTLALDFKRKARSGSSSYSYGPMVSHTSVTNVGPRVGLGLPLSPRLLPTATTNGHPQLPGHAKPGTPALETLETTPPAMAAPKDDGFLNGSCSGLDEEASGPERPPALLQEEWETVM
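HEK-293-derived GP2 cells expressing PTHR1 and a GloSensor cAMP reporter, 3,000/well, plated overnight, given luciferin plus IBMX (each 0.5 mM as added) for 1 h at 37 °C, then compound for 1 h at 37 °C. Luminescence was read after 15 min at room temperature.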
RXFP1 antagonist: RXFP1 (human) relaxin receptor antagonism | Q9HBX9 | HEK293-RXFP1, relaxin-stimulated cAMP HTRF, 30 min; active compounds read low | activity change, negative = inhibition, % at 57.5 µM | 0.59% of 350,000 active | AID 1259400;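 active = activity change of -60% or lower, but not beyond a set lower limit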
Numbers stand for hits; - = inactive; ? = inconclusive; . = no result given. Unless noted, calls follow the shape of the dose curve; as a rule, active = well fitted curve in the direction sought with a large enough effect; inconclusive = small, poorly fitted or top-dose-only effect, or another doubt; inactive = no such curve, though single readings can be large; an effect the other way counts as inactive or inconclusive.

SMILES | TSHR antag | RXFP1 agonist | TCR activator | NPSR antagonist | PTHR1 ag | RXFP1 antagonist
CC(=O)c1sc(N/N=C\c2c(O)ccc3ccccc23)nc1C | . | . | - | . | - | -82
Cn1c(=O)c2sccc2n2c(CCCC(=O)NCc3ccco3)nnc12 | - | 14µM | - | . | - | -
Cc1oc(=O)oc1COC(=O)[C@@H]1N2C(=O)[C@@H](NC(=O)[C@H](N)c3ccccc3)[C@H]2SC1(C)C | . | . | . | . | . | -
Cn1ncc(S(=O)(=O)Cc2ccccc2)c(Br)c1=O | - | . | . | . | . | .
Cc1ccc(/C=C2/SC(=S)N(c3ccc(S(=O)(=O)Nc4nccs4)cc3)C2=O)cc1 | - | - | - | - | - | -66.5
Cc1ccc(N2C(=O)/C(=C/c3cccnc3)SC2=S)cc1 | - | - | - | - | - | -
COc1ccc(C(=O)N2N=C(c3cccs3)CC2c2ccccc2O)cc1 (centres undefined) | - | - | - | . | ? | -
CCCN1CCN(CCCNC(=O)Cn2nc(C)n3c(cc4cc(OC)ccc43)c2=O)CC1 | -88 | - | - | . | - | -
CCOC(=O)c1sc(=NC(=O)c2cccc(OC)c2)n(C)c1C | - | - | - | 10µM | - | -
